Screens deposited in PubChem by several laboratories.
DUSP3 inh – VHR1 phosphatase inhibitors, primary screen, biochemical, absorbance, uHTS; inhibition, % at 13.3 µM; recombinant VHR phosphatase, pNPP absorbance; actives 0.52% (n = 290,000); in the data active = inhibition above about 50%
Target sequence (P51452 whole entry, looked up): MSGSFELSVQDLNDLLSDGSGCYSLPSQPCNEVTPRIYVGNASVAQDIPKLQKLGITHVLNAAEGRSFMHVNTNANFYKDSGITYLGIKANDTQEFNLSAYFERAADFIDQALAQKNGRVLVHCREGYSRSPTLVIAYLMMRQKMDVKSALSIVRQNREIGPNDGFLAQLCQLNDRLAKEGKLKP
Bead autofluor – compound fluorescence in toxin protease inhibitor counterscreen; compound autofluorescence counterscreen, microsphere flow cytometry; hits give high values; fluorescence intensity (no concentration beside the values); actives 3.1% (n = 360,000); in the data active = fluorescence intensity above about 16000; inconclusive = no clear call, values can overlap the other calls
MazF activator – activators of E. coli MazEF toxin-antitoxin RNase, primary screen, biochemical, fluorescence, uHTS | Endoribonuclease toxin MazF (Escherichia coli (strain K12)), P0AE70 | actives 0.32% (n = 350,000) | FAM/BHQ RNA-DNA oligo cleavage fluorescence, 5 h | AID 504720, 2011 | activation, % at 20 µM; in the data active = activation above about 50%
Target sequence (P0AE70 whole entry, looked up): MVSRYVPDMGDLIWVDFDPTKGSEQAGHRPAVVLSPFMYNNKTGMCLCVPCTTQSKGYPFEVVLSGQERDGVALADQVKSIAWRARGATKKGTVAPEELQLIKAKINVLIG
BoNT A protease – BoNT/A light chain protease inhibitors, primary screen, biochemical, flow cytometry, MLPCN library; Botulinum neurotoxin type A light chain protease (Clostridium botulinum A str. ATCC 3502); multiplex microsphere protease substrate cleavage; inhibition, % at 10 µM; actives 0.17% (n = 360,000); AID 588499, 2011
Anthrax LF inh2 – Bacillus anthracis LF protease inhibitors, primary screen, biochemical, multiplex microsphere, MLPCN library; multiplex microsphere protease cleavage assay; inhibition, % at 10 µM; actives 0.12% (n = 360,000)
BoNT-F LC inh – BoNT/F light chain protease inhibitors, primary screen, biochemical, flow cytometry, MLPCN library. Multiplex microsphere protease cleavage assay. inhibition, % at 10 µM. actives 0.22% (n = 360,000). AID 588497, 2011; in the data active = inhibition above about 35%, passing the limit was not always enough; inconclusive = no clear call, values can overlap the other calls
A number is an active result; – = inactive; ? = inconclusive; · = no result given. Only some compounds are listed: those with a hit (about 4% of all), similar ones and a draw of the others. Rule as the data show it, unless noted: active = inhibition above about 30%; inconclusive = no clear call, values can overlap the other calls; inactive = below that.

SMILES | DUSP3 inh | Bead autofluor | MazF activator | BoNT A protease | Anthrax LF inh2 | BoNT-F LC inh
CCOC(=O)c1c(-c2ccc(C)o2)csc1NC(=O)COC(=O)c1cccs1 | – | – | – | – | – | –
N#CC(C#N)=Cc1ccc(OC(=O)c2ccccn2)cc1 | – | – | – | – | – | –
Cc1cc(C(=O)CSc2nnc(-c3ccccc3)n2C)c(C)n1C | – | 22200 | – | – | – | –
Cc1oc(C2CC2)cc1C(=O)O | – | 19572 | – | – | – | –
O=C(NCc1ccccn1)Nc1ccc2c(c1)OCO2 | – | 17706 | – | – | – | –
CC(C)Oc1ccc(CCC(=O)N/N=C/c2ccc3c(c2)OCO3)cc1 | 51 | – | – | – | – | ?
O=C(Cc1ccccc1)Nc1ccc(N2CCCC2)cc1 | – | – | – | – | – | –
CS(=O)(=O)N1CCN(C/C=C/c2ccccc2)CC1 | – | – | – | – | – | –
Cc1ccc(Oc2cc(C)nc(-c3ccccc3O)n2)cc1 | – | – | – | – | – | –
CCOC(=O)N1CCN(Cc2ccccc2F)CC1 | – | 20462 | – | – | – | –
O=[N+]([O-])c1ccc(N2CCCCC2)c(Cl)c1N1CCCCC1 | – | 19380 | – | – | – | –
CN(Cc1ccccc1)C1CC(=O)N(c2ccc(C(=O)O)cc2)C1=O (centres undefined) | – | – | – | – | – | –
COC(=O)COC(=O)c1ccc(-n2nnnc2SC)cc1 | – | 22577 | – | – | – | –
COc1ccccc1CNc1nc2nc(C)c(Cl)c(=O)n2[nH]1 | – | 21476 | – | ? | – | –
CC(=O)Nc1ccc(S(=O)(=O)NCc2ccc(C)cc2)cc1 | – | – | – | – | – | –
Cc1cccc(N2CCN(C(=O)c3csc4ccccc34)CC2C)c1 (centres undefined) | – | – | – | – | – | –
O=[N+]([O-])/C=C\c1ccc(N2CCCC2)c(F)c1 | – | – | – | 60 | 32 | –
CS(=O)(=O)N1N=C(c2ccc(Br)cc2)CC1c1ccc2c(c1)OCO2 (centres undefined) | – | 25156 | – | – | – | –
C(=N\Nc1nc(N2CCCC2)nc(N2CCCC2)n1)/c1ccncc1 | – | – | – | – | – | –
O=C(N1CCOCC1)N1CCCC(c2nc(-c3cccs3)no2)C1 (centres undefined) | – | 20689 | – | – | – | –
Cc1cc(=O)oc2c(CN3CCN(CCO)CC3)c(O)ccc12 | – | – | – | – | – | –
CCOC(=O)C1=C(C)NC(=O)C(C(N)=O)C12CCCC2 (centres undefined) | – | 23702 | – | ? | – | –
Cc1ccc(NC(=O)CSc2ccc(-c3ccccn3)nn2)cc1F | – | – | – | – | – | –
COCCNc1c2c(nc3c(-c4ccccc4)c(C)nn13)CCCC2 | – | 23437 | – | – | – | –
Clc1ccc(Cl)c(-c2nn3c(COc4ccccc4)nnc3s2)c1 | – | – | – | – | – | –
SMILES | DUSP3 inh | Bead autofluor | MazF activator | BoNT A protease | Anthrax LF inh2 | BoNT-F LC inh
CCS(CC)=NS(=O)(=O)c1ccc(NC(C)=O)cc1 | – | – | – | – | – | 37.4
C=CCNC(=S)NC(CC(=O)OC)c1ccc2c(c1)OCO2 (centres undefined) | – | – | – | – | – | –
Cc1ccc(-c2cc(-c3ccccc3)[nH]c(=S)c2C#N)cc1 | – | – | – | – | – | –
CC(C)(C)c1ccc(C(=O)C2CCCN(C(=O)C3CCOCC3)C2)cc1 (centres undefined) | – | – | 73 | – | – | –
O=c1[nH]c(=O)n(Cc2ccccc2Cl)c(O)c1C=Nc1ccc(F)cc1 | – | – | 53 | – | – | –
N#Cc1ccc(NC(=O)N2CCC(c3nc4c(nnn4Cc4cccc(Cl)c4)c(=O)[nH]3)CC2)cc1 | – | 20736 | – | – | – | –
O=C(O)/C=C/c1ccc(S(=O)(=O)Nc2ccc3[nH]c(=O)[nH]c3c2)cc1 | – | – | – | – | – | –
CS(=O)(=O)N1CCN=C1SCc1ccc(Br)cc1 | – | – | – | – | – | –
OC(CNC1CCCC1)COc1c(F)cc(Br)cc1F (centres undefined) | – | 16538 | – | – | – | –
COc1ccc(/C=C/C(=O)c2ccc(Cl)cc2)c(OC)c1 | – | 18548 | – | – | – | –
Cc1nc2ccccn2c1C(=O)N/N=C/c1ccccc1 | – | – | – | – | – | –
C/C(CC(=O)Nc1cc(C)ccn1)=N\NC(=O)C(=O)Nc1cccc(C)c1 | – | – | 195 | – | – | –
Cn1c(=O)c(Nc2ccc(O)cc2)c2c3c(cccc31)C(=O)c1ccccc1-2 | – | – | 64.5 | – | – | –
COc1ccccc1N1CCN(C(=O)c2cc(-c3ccc(Cl)cc3)on2)CC1 | – | 24151 | – | – | – | –
CCC(C)Nc1c([N+](=O)[O-])cc(C)cc1[N+](=O)[O-] (centres undefined) | – | 24719 | – | ? | – | –
O=C(CSc1nnc(CNC(=O)c2ccco2)o1)Nc1nc2ccccc2s1 | – | – | – | – | – | –
O=C(Nc1ccccn1)c1c(O)c2cccc3c2n(c1=O)CCC3 | – | – | – | – | – | –
COC(=O)c1cc2n(n1)CCN(Cc1cccc(OC)c1)C2=O | – | – | – | – | – | –
CCOC(=O)C(C(=O)OCC)c1cc(Br)c2noc3c2c1C(=O)c1ccccc1-3 | – | – | 178 | 68 | 58 | –
CCN(CC)CCCN(Cc1cc2cc(OC)c(OC)cc2[nH]c1=O)C(=O)Nc1ccccc1 | – | 22160 | – | – | – | –
CC(NS(C)(=O)=O)C(c1cccs1)N1CCN(c2ccc(F)cc2)CC1 (centres undefined) | – | – | – | – | – | –
COc1ccc(NS(=O)(=O)c2cccc3nsnc23)cc1OC | 51 | – | – | – | – | –
Oc1ccccc1-c1ccn[nH]1 | · | – | – | – | – | –
CCC(=O)Nc1ccc2c(c1)Cc1cc([N+](=O)[O-])ccc1-2 | · | – | 58.3 | – | – | –
O=C(Nc1cccc(C(F)(F)F)c1)c1cccn(Cc2ccc3c(c2)OC(F)(F)O3)c1=O | – | 20449 | – | – | – | –
CNC(=O)NC(=O)Cn1cnc2sc(-c3ccccc3)cc2c1=O | – | – | – | – | – | –
O=C(N/N=C/c1ccccc1[N+](=O)[O-])c1ccc2nc[nH]c2c1 | – | – | – | – | ? | 49
CCc1noc(C)c1C(=O)OCC(=O)Nc1ncc(Cl)cc1Cl | – | – | – | – | – | –
Cc1cnc(C(=O)OCc2ccc(C#N)cc2)cn1 | – | – | – | – | – | –
CC(=O)c1cc(C#N)c(SCc2ccc([N+](=O)[O-])cc2)nc1C | – | – | – | – | – | –
